According to the supplement of paper PMC10849652:
About 7,900 targets were measured; listed, in parts, are those with a hit and a random draw of the rest. About 0.6% of all pairs of compound and target were hits. A number with no mark means an inactive call.

Tests used:
Experiment in all cases: log2 fold change, soluble protein after heating vs DMSO (PISA); higher = thermal stabilisation; K562 cells, 10 uM, 30 min; active = over 0.2 and 3.5 SD of the protein, either way, in both replicates (recomputed)
[1] = compound: COC1=CC=C(C=C1)CN2C=CC3=C2C=C(C=C3)C(=O)NO
Summary of the method: (§1)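 Aliquots of K562 cells (2×10^6 cells/mL) treated with 10 μM compound for 30 min were heated for 3 min over 48°C-58°C. After pooling and extraction in PBS with 0.5% NP-40 at 4°C, soluble protein from a 21,000xg, 90 min spin was quantified by TMTpro 16plex LC-MS/MS with channel sums equalised. Thermal stability is expressed against control samples, from duplicates, as a log2 fold change.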

filanesib = compound: CON(C)C(=O)N1N=C(c2cc(F)ccc2F)S[C@@]1(CCCN)c1ccccc1 [filanesib]
Summary of the method: as §1

zotarolimus = compound: CO[C@H]1C[C@@H]2CC[C@@H](C)[C@@](O)(O2)C(=O)C(=O)N2CCCC[C@H]2C(=O)O[C@H]([C@H](C)C[C@@H]2CC[C@H](n3cnnn3)[C@H](OC)C2)CC(=O)[C@H](C)/C=C(\C)[C@@H](O)[C@@H](OC)C(=O)[C@H](C)C[C@H](C)/C=C/C=C/C=C/1C [zotarolimus]
Summary of the method: as §1

idasanutlin = compound: COc1cc(C(=O)O)ccc1NC(=O)[C@@H]1N[C@@H](CC(C)(C)C)[C@](C#N)(c2ccc(Cl)cc2F)[C@H]1c1cccc(Cl)c1F [idasanutlin]
Summary of the method: as §1

alisertib = compound: COc1cc(Nc2ncc3c(n2)-c2ccc(Cl)cc2C(c2c(F)cccc2OC)=NC3)ccc1C(=O)O [alisertib]
Summary of the method: as §1

[2] = compound: COc1cc2nc(-c3cc(F)ccc3O)nc(N[C@@H]3CNC[C@H]3C(C)(C)O)c2cc1OC
Summary of the method: as §1

gefitinib = compound: COc1cc2ncnc(Nc3ccc(F)c(Cl)c3)c2cc1OCCCN1CCOCC1 [gefitinib]
Summary of the method: as §1

[3] = compound: COc1cccc2cc(-c3nc([C@H]4CC[C@H](C(=O)O)CC4)n4ncnc(N)c34)[nH]c12
Summary of the method: as §1

lapatinib = compound: CS(=O)(=O)CCNCc1ccc(-c2ccc3ncnc(Nc4ccc(OCc5cccc(F)c5)c(Cl)c4)c3c2)o1 [lapatinib]
Summary of the method: as §1

pictilisib = compound: CS(=O)(=O)N1CCN(Cc2cc3nc(-c4cccc5[nH]ncc45)nc(N4CCOCC4)c3s2)CC1 [pictilisib]
Summary of the method: as §1

[4] = compound: CS(=O)(=O)c1ccc(-c2cnc(N)c(C(=O)Nc3ccccc3)n2)cc1
Summary of the method: as §1

crizotinib = compound: C[C@@H](Oc1cc(-c2cnn(C3CCNCC3)c2)cnc1N)c1c(Cl)ccc(F)c1Cl [crizotinib]
Summary of the method: as §1

[5] = compound: C[C@@H]1COCCN1C2=NC(=NC(=C2)C3(CC3)S(=O)(=O)C)C4=C5C=CNC5=CC=C4
Summary of the method: as §1

[6] = compound: C[C@H](C1=CC=C(C=C1)C(=O)NC2=C3C=CNC3=NC=C2)N
Summary of the method: as §1

duvelisib = compound: C[C@H](Nc1ncnc2nc[nH]c12)c1cc2cccc(Cl)c2c(=O)n1-c1ccccc1 [duvelisib]
Summary of the method: as §1

gandotinib = compound: Cc1cc(Nc2cc(CN3CCOCC3)c3nc(C)c(Cc4ccc(Cl)cc4F)n3n2)n[nH]1 [gandotinib]
Summary of the method: as §1

tozasertib = compound: Cc1cc(Nc2cc(N3CCN(C)CC3)nc(Sc3ccc(NC(=O)C4CC4)cc3)n2)n[nH]1 [tozasertib]
Summary of the method: as §1

[7] = compound: Cc1cc(SCc2sc(-c3ccc(C(F)(F)F)cc3)nc2C)ccc1OCC(=O)O
Summary of the method: as §1

doramapimod = compound: Cc1ccc(-n2nc(C(C)(C)C)cc2NC(=O)Nc2ccc(OCCN3CCOCC3)c3ccccc23)cc1 [doramapimod]
Summary of the method: as §1

ispinesib = compound: Cc1ccc(C(=O)N(CCCN)[C@@H](c2nc3cc(Cl)ccc3c(=O)n2Cc2ccccc2)C(C)C)cc1 [ispinesib]
Summary of the method: as §1

UniProt Q96GA3, sequence (Q96GA3 whole entry, looked up): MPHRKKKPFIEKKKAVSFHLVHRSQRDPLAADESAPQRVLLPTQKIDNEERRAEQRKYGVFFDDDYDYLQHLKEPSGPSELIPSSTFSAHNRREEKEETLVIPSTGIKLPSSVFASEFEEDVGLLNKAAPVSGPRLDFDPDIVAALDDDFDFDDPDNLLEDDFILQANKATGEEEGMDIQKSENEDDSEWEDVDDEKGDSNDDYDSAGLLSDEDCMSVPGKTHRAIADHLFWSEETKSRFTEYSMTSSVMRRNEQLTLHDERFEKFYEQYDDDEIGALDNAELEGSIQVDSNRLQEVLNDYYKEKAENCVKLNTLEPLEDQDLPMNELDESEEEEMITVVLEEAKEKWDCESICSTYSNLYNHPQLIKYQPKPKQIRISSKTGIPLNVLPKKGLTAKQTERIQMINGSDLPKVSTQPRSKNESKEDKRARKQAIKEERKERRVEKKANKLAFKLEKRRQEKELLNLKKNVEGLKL
UniProt Q8NHS3, sequence (Q8NHS3 whole entry, looked up): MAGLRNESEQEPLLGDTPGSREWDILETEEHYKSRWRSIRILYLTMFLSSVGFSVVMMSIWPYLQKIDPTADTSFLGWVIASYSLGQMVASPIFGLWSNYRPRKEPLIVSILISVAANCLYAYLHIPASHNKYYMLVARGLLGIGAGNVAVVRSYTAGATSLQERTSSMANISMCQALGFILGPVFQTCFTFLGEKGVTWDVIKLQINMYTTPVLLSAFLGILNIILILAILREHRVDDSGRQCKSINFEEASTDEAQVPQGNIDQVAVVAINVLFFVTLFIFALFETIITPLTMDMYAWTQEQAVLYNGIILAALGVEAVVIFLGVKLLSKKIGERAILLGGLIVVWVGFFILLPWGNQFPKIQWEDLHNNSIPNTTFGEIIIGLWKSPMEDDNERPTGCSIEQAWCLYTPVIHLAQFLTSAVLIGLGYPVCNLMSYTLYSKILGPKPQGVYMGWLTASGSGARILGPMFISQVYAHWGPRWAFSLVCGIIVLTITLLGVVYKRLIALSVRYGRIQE
UniProt Q96PV6, sequence (Q96PV6 whole entry, looked up): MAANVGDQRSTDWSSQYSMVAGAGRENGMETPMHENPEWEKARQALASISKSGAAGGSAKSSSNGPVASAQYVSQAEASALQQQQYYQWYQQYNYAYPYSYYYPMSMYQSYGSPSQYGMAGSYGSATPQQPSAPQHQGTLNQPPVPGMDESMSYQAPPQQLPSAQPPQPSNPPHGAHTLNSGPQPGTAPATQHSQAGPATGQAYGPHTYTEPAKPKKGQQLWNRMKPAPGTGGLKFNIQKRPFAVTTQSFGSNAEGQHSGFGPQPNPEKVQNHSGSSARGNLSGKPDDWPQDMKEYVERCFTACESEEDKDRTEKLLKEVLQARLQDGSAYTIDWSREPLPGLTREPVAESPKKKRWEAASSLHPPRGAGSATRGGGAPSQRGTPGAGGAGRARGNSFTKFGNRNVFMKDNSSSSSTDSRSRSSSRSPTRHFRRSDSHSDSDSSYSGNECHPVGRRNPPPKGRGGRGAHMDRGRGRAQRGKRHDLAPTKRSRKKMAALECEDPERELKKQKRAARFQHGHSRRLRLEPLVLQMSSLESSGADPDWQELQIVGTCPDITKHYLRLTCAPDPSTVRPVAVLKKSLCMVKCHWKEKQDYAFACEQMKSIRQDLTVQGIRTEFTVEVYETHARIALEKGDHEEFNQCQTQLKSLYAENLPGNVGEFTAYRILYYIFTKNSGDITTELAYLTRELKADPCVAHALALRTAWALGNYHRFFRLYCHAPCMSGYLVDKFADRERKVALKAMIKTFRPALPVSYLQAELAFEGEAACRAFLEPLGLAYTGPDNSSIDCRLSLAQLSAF
UniProt Q12906, sequence (Q12906 whole entry, looked up): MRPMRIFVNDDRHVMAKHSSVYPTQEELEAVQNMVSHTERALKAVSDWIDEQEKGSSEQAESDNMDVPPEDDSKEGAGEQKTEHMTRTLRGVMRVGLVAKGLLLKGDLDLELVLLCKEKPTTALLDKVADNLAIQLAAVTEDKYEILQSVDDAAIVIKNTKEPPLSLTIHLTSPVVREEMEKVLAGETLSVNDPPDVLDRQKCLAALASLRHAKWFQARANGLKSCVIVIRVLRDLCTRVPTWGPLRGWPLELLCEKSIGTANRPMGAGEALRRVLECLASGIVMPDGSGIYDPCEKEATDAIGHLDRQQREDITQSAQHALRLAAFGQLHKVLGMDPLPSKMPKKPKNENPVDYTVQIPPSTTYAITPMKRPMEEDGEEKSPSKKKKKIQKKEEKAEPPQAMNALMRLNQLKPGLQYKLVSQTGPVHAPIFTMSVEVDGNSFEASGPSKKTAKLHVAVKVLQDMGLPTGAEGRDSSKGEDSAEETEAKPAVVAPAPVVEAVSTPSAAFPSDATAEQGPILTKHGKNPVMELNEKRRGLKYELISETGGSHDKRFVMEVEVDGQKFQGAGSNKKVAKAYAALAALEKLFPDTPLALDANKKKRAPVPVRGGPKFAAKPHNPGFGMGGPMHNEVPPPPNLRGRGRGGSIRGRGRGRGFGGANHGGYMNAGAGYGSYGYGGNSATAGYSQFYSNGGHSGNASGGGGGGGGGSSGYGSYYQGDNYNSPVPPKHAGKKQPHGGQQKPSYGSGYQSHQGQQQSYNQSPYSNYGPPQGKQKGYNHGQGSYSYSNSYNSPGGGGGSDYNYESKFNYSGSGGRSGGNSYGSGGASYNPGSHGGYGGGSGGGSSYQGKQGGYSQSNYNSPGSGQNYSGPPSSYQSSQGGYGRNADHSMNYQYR
UniProt P51884, sequence (P51884 whole entry, looked up): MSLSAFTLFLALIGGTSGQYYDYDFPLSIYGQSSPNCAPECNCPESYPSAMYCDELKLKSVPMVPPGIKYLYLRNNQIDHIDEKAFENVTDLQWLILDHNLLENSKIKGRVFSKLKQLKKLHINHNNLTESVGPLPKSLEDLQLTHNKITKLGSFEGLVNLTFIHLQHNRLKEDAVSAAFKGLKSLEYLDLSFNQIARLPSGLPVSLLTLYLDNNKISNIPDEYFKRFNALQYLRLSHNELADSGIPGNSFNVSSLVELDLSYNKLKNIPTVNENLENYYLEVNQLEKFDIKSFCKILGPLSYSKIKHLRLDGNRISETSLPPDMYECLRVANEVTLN
UniProt Q8WV07, sequence (Q8WV07 whole entry, looked up): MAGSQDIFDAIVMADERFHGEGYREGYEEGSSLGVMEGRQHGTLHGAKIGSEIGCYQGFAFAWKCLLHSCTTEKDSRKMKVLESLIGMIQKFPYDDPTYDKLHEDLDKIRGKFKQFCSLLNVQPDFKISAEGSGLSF
UniProt Q9NQG6, sequence (Q9NQG6 whole entry, looked up): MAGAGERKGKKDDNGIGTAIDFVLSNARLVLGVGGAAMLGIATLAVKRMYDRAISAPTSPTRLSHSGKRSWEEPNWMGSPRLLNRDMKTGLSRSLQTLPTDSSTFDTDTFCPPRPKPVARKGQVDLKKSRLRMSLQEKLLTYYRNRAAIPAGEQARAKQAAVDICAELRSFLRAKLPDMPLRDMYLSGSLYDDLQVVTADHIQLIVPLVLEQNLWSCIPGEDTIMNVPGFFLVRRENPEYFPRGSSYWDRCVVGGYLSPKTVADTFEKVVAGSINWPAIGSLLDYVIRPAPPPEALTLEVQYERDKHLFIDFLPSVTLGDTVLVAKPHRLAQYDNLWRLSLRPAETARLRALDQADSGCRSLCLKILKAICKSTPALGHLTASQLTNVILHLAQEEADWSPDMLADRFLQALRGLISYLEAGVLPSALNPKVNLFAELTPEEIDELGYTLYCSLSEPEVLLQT
UniProt Q96G25, sequence (Q96G25 whole entry, looked up): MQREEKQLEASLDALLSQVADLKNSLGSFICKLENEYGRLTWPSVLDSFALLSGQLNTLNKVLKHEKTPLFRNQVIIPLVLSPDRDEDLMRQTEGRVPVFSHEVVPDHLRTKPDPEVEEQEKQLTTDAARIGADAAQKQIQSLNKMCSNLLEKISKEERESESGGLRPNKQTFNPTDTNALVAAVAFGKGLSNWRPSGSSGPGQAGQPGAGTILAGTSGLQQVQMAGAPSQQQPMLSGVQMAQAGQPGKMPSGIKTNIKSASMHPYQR
UniProt P17936, sequence (P17936 whole entry, looked up): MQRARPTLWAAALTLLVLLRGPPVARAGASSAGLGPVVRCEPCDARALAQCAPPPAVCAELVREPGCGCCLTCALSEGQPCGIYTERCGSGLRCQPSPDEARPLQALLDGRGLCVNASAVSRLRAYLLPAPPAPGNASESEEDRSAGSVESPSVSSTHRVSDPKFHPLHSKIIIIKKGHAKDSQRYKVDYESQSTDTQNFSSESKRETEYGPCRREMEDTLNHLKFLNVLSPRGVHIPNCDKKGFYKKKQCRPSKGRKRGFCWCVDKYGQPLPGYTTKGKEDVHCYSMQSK
UniProt O15066, sequence (O15066 whole entry, looked up): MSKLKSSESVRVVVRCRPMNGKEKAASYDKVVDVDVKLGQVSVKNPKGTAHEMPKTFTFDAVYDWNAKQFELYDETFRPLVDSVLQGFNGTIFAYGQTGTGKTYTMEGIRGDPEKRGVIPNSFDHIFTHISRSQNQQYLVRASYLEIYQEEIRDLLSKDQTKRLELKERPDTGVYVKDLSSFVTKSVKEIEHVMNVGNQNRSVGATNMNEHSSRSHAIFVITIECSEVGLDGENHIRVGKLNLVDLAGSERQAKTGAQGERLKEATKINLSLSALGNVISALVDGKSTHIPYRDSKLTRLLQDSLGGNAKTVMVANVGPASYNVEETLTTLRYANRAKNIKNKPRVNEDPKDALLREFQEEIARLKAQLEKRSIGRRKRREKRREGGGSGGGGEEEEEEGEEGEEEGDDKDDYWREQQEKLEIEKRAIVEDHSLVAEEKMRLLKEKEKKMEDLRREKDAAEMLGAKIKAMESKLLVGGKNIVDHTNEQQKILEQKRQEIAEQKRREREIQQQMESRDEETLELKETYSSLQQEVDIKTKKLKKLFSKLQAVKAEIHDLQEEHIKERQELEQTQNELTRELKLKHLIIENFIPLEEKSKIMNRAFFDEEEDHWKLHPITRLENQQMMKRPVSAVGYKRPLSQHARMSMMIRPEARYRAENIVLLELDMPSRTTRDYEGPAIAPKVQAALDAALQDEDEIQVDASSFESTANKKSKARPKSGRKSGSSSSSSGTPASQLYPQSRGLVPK

Row | Target | log2 fold change [1] | log2 fold change (filanesib) | log2 fold change (zotarolimus) | log2 fold change (idasanutlin) | log2 fold change (alisertib) | log2 fold change [2] | log2 fold change (gefitinib) | log2 fold change [3] | log2 fold change (lapatinib) | log2 fold change (pictilisib) | log2 fold change [4] | log2 fold change (crizotinib) | log2 fold change [5] | log2 fold change [6] | log2 fold change (duvelisib) | log2 fold change (gandotinib) | log2 fold change (tozasertib) | log2 fold change [7] | log2 fold change (doramapimod) | log2 fold change (ispinesib)
1 | MIEF1 (UniProt Q9NQG6) | 0.053 | -0.18 | 0.006 | -0.066 | -0.033 | -0.382 (active) | 0.051 | 0.001 | 0.004 | -0.027 | 0.088 | -0.31 (active) | -0.005 | -0.046 | 0.096 | 0.095 | -0.038 | 0.065 | 0.007 | -0.489 (active)
2 | LTO1 (UniProt Q8WV07) | -0.06 | -0.06 | 0.062 | -0.093 | 0.118 | 0.036 | 0.017 | -0.001 | -0.016 | 0.038 | 0.011 | 0.048 | -0.083 | -0.063 | 0.078 | -0.026 | -0.007 | -0.042 | 0.032 | 0.051
3 | LMBRD2 (UniProt Q68DH5) | -0.031 | -0.095 | 0.108 | -0.012 | -0.035 | 0.025 | 0.082 | -0.021 | 0.026 | 0.057 | 0.034 | -0.156 | -0.042 | -0.152 | 0.001 | -0.049 | -0.016 | -0.065 | 0.011 | -0.328 (active)
4 | LTV1 (UniProt Q96GA3) | -0.019 | 0.17 | 0.067 | 0.133 | -0.06 | 0.022 | -0.097 | -0.095 | 0.05 | 0 | 0.006 | -0.143 | -0.189 | 0.294 | -0.087 | 0.199 | 0.035 | 0.009 | 0.128 | -0.271
5 | MED8 isoform 2 (UniProt Q96G25) | -0.11 | 0.033 | -0.004 | 0.095 | -0.088 | -0.154 | -0.034 | -0.041 | 0.058 |  | 0.021 | 0.037 | -0.049 | -0.077 | 0.029 |  |  | -0.079 | -0.031 | 0.012
6 | LAMP2 isoform 2 (UniProt P13473) | -0.049 |  | 0.022 | 0.017 | -0.105 | -0.027 | -0.039 | 0.09 | -0.104 | 0.075 |  | -0.424 (active) | 0.119 | -0.051 | 0.344 (active) | 0.066 | -0.071 | 0.011 | 0.002 | 
7 | LPGAT1 (UniProt Q92604) | 0.124 | -0.021 | 0.001 | -0.098 | 0.032 | -0.082 | -0.059 | 0.12 | 0.15 |  | -0.01 | -0.101 | 0.073 | 0.015 | -0.02 |  | -0.088 | 0.16 | -0.038 | -0.237
8 | MAML1 (UniProt Q92585) | -0.065 | 0.152 | -0.065 |  |  |  |  |  |  |  | -0.022 | 0.074 | 0.053 | -0.056 |  |  |  |  | -0.038 | -0.006
9 | JAK3 (UniProt P52333) | -0.216 | -0.019 | 0.018 |  | 0.052 | -0.083 | -0.047 | -0.02 | 0.01 | -0.056 | 0.001 | 0.048 | 0.142 | -0.062 | 0.133 | -0.132 | 0.032 | 0.135 | -0.071 | 0.087
10 | IGFBP3 isoform 2 (UniProt P17936) | 0.176 | -0.272 | -1.02 (active) | 0.535 |  | -0.103 |  |  | 0.085 | -0.085 | -0.097 | -0.176 | -0.063 | -0.149 | 0.068 | -0.545 | -0.092 | 0.027 | -0.243 | 
11 | KIF3B (UniProt O15066) | -0.071 | 0.04 | 0.027 | -0.252 | -0.071 | 0.164 |  | 0.04 | 0.035 | -0.161 | -0.004 | -0.018 | 0.054 | 0.03 | 0.05 | -0.199 | -0.051 | -0.023 | 0.076 | 0.04
12 | LENG8 (UniProt Q96PV6) | 0.205 | 0 | -0.061 | -0.151 | -0.149 |  | -0.056 | -0.016 |  | -0.002 | 0.022 | -0.342 | 0.112 | 0.107 | -0.005 | -0.094 | -0.016 | 0.055 | 0.039 | 0.241
13 | MFSD8 (UniProt Q8NHS3) | -0.236 |  | -0.062 | -0.019 | 0.059 | -0.07 |  | 0.054 | 0.025 | 0.079 |  | -0.013 | 0.04 | -0.023 | -0.108 | -0.018 | 0.055 | -0.015 | 0.131 | -0.208
14 | MARK2 (UniProt E9PC69) | -0.028 | 0.128 | 0.122 | 0.106 |  | -0.765 (active) | -0.025 |  | 0.085 |  | 0.068 | -0.323 | -0.049 | 0.15 | -0.181 |  | -0.263 | 0.12 | 0.119 | -0.232
15 | MED12 isoform 2 (UniProt Q93074) | 0.093 | 0.256 |  | 0.103 | 0.214 | -0.09 | 0.024 | 0.007 | 0.028 | -0.113 | -0.088 | -0.088 | 0.207 |  | 0.068 | -0.009 | 0.012 | 0.048 | 0.095 | -0.117
16 | ILF3 (UniProt Q12906) | 0.033 | 0.156 |  |  | -0.203 |  | -0.13 | 0.045 |  |  | -0.152 | -0.201 | -0.284 |  |  |  |  |  | 0.026 | 
17 | IL27RA (UniProt Q6UWB1) | -0.02 | 0.065 | -0.11 | 0.113 | -0.29 | 0.047 | -0.169 | 0.207 | 0.043 |  | -0.031 | 0.029 | 0.539 (active) | -0.121 | 0.244 |  | -0.039 | -0.109 | 0.211 | 0.043
18 | LUM (UniProt P51884) | -0.151 | 0.169 | 0 | -0.023 |  | -0.216 | 0.087 |  | 0.067 |  | -0.011 | 0.352 | -0.146 | 0.217 | 0.021 |  | -0.182 | -0.135 | 0.168 | -0.007
